In the library only some 19% were active in any assay of this set; here they are far more common.
IL1B secr inh = inflammasome signaling inhibition, IL-1 beta readout | 4.7% of 360,000 active | activity change, % at 57.5 µM | THP-1 LPS/ATP IL-1B secretion, AlphaLISA, 16 h; active compounds read low; in the data active = activity change below about -50%; inconclusive = mostly about -30% to -49%
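Secreted IL-1B measured by AlphaLISA bead assay after 16 h compound exposure of THP-1 cells; compounds (final up to 57.5 uM) added 1 h before LPS (250 ng/mL) and ATP (1.25 mM) stimulation; lower signal means less secretion.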
HT1080-NT tox = kills 2HG-producing HT-1080-NT fibrosarcoma cells; HT-1080-NT fibrosarcoma viability, CellTiter-Glo ATP luminescence, 48 h; Potency, µM (titrated, usually from 46.1 µM), actives largely listed as cytotoxic; 1.6% of 360,000 active;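 note: NT is the 2HG producing partner of a matched IDH1 knockdown line; nearly all actives have a fitted effect of over 55% in size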
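HT-1080-NT fibrosarcoma cells (2HG-overproducing), 750 cells/well in RPMI with 5% FBS, dosed after 2 h and incubated 48 h at 37C. CellTiter-Glo luminescence normalized to DMSO and no-cell wells; concentration-response curves fitted and classed.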
HT1080 IDH1KD tx = toxicity to HT-1080 IDH1 knockdown cells (counter line); HT-1080 IDH1 knockdown viability, ATP luminescence, 48 h; Potency, µM (doses to about 46.1 µM), usual class: cytotoxic; 2% of 360,000 active
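IDH1KD HT-1080 cells, 750/well, RPMI + 5% FBS; compound pinned after 2 h settling; 48 h, 37 °C; CellTiter-Glo luminescence; % activity normalised to DMSO and no-cell wells; curves fitted, classed by r2 and efficacy.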
uPA generation = inhibitors of cell surface uPA generation | Potency, µM (series often up to 38.3 µM), hits mostly inhibitors | cell surface uPA generation assay, qHTS | AID 540303 | 0.31% of 330,000 active; active = well fitted inhibition curve with a large enough effect; inconclusive = small, poorly fitted or top-dose-only effect; inactive = no such curve, though single readings can be large or run the other way; tested in mouse RAW 264.7 cells; note: nearly all actives have a fitted effect of over 55% in size
DT40 TDP1 no CPT = qHTS for Inhibitors of human tyrosyl-DNA phosphodiesterase 1 (TDP1): qHTS in cells in absence of CPT; Potency, µM (series often up to 46.2 µM), usual class: inhibitors; 15% of 420,000 active; DT40 Tdp1-/- hTDP1 cells, no CPT, ATP luminescence, 48 h; note: nearly all actives have a fitted effect of over 55% in size
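Compound effects on proliferation are scored in DT40 Tdp1-/-;hTDP1 cells in the absence of CPT. ATP levels (CellTiter-Glo luminescence) are recorded after a ≥48 hr, 37 °C incubation.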
TDP1 cell CPT = growth inhibition of DT40 Tdp1-/-;hTDP1 cells with camptothecin (screen for TDP1 inhibitors); chicken DT40 Tdp1-/-;hTDP1 cells + 20 nM CPT, ATP luminescence, 48 h; Potency, µM (doses to about 46.2 µM), most hits filed as inhibitors; 12% of 420,000 active; note: nearly all actives have a fitted effect of over 55% in size
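Cell growth measured by CellTiter-Glo luminescence after a minimum 48 h, 37 C compound exposure with 20 nM CPT in Tdp1-knockout DT40 cells stably expressing hTDP1, seeded 400/well; qHTS titration format.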
Large screens that a line does not name were inactive. Unless noted, calls come from the whole dose curve; as a rule, active = well fitted curve in the direction sought with a large enough effect; inconclusive = small, poorly fitted or top-dose-only effect, or another doubt; inactive = no such curve, though single readings can be large; an effect the other way counts as inactive or inconclusive.

C=CCNC(=S)NNC(=O)COc1ccc2cc(Br)ccc2c1	IL1B secr inh inconclusive, DT40 TDP1 no CPT 8.2µM, TDP1 cell CPT inconclusive (no result: uPA generation)
O=C(Nc1ccc(OC(F)(F)F)cc1)NC1COc2ccccc2C1 (configuration not stated)	none (no result: IL1B secr inh, HT1080-NT tox, HT1080 IDH1KD tx, uPA generation)
COc1ccc(-c2nnc3n(CCc4ccccc4)c(=O)c4ccccc4n23)c(OC)c1	DT40 TDP1 no CPT 13µM, TDP1 cell CPT 18µM
CC(C)(C)c1ccc(-n2ncc3c2CCCC3NC(=O)CN2CCOC2=O)cc1 (configuration not stated)	DT40 TDP1 no CPT 16µM, TDP1 cell CPT 18µM
COc1cc(OC)cc(C(C(=O)NCc2ccccc2)N(Cc2ccco2)C(=O)c2ccno2)c1 (configuration not stated)	DT40 TDP1 no CPT 23µM, TDP1 cell CPT inconclusive
CCOC(=O)c1c(-c2ccc(-c3ccccc3)cc2)csc1NC(=O)CNCCN(C)C	IL1B secr inh -104, HT1080-NT tox 9.2µM, HT1080 IDH1KD tx 9.2µM, DT40 TDP1 no CPT 23µM, TDP1 cell CPT inconclusive
CC1CCCN(CCCNC(=O)C2CCCN(c3ncnc4c3nc3n4CCCCC3)C2)C1 (configuration not stated)	none
Cn1c(=O)n(C)c2cc([N+](=O)[O-])c(N3CCN(C(=O)C(C)(C)C)CC3)cc21	DT40 TDP1 no CPT 13µM, TDP1 cell CPT 16µM
N#CC1(c2ccccc2)CCN(S(=O)(=O)c2ccc(OC(F)(F)F)cc2)CC1	DT40 TDP1 no CPT 15µM
COc1ccc2c(c1)c(C(=O)N/N=C/c1ccc(Br)cc1)c(C)n2C	HT1080-NT tox inconclusive, HT1080 IDH1KD tx 18µM, uPA generation 11µM, DT40 TDP1 no CPT 10µM, TDP1 cell CPT 10µM
CCc1cc2c(=O)c(-c3cscn3)coc2c(CN(C)C)c1O	DT40 TDP1 no CPT 2.31µM, TDP1 cell CPT 1.46µM
CC(Oc1ccccc1)C(=O)Nc1ccc(S(=O)(=O)N2CCN(C)CC2)cc1 (configuration not stated)	TDP1 cell CPT inconclusive
COc1cccc(N2CCN(S(=O)(=O)c3cc4c(cc3C)N(C)CCO4)CC2)c1	DT40 TDP1 no CPT 16µM, TDP1 cell CPT inconclusive
Cc1cc(C)c2c(=O)n3c(nc2c1)C(C)NC(=O)c1cccnc1-3 (configuration not stated)	none (no result: uPA generation)
CCOC(CN=c1nc(N(C)C)ss1)OCC	IL1B secr inh -101, HT1080 IDH1KD tx inconclusive, DT40 TDP1 no CPT 0.73µM, TDP1 cell CPT 0.58µM
CCC(C(N)=NCCc1ccc(OC)c(OC)c1)c1ccccc1 (configuration not stated)	DT40 TDP1 no CPT 8.2µM, TDP1 cell CPT 15µM
O=C(CSc1nnc(-c2ccc(O)cc2)o1)NNC(=O)c1ccncc1	none
CCOC(=O)C1=CC[C@@H](c2ccccc2)N(S(=O)(=O)c2ccc(C)cc2)[C@H]1C=C(C)C	HT1080 IDH1KD tx inconclusive, DT40 TDP1 no CPT 12µM, TDP1 cell CPT 16µM (no result: uPA generation)
CCCCn1nnnc1C(c1cccc2ccccc12)N1CCN(C/C=C/c2ccccc2)CC1 (configuration not stated)	IL1B secr inh -58.6, HT1080-NT tox inconclusive, HT1080 IDH1KD tx inconclusive, DT40 TDP1 no CPT 20.6µM, TDP1 cell CPT inconclusive (no result: uPA generation)
CCCc1nc2ccc(Cl)cn2c1Cc1ccsc1	HT1080-NT tox inconclusive, DT40 TDP1 no CPT 13µM, TDP1 cell CPT 20.6µM (no result: uPA generation)
COc1cccc(CNC(=O)CCc2c(C)nc3c4c(C)cc(C)nc4nn3c2C)c1	DT40 TDP1 no CPT 23µM, TDP1 cell CPT inconclusive (no result: IL1B secr inh, HT1080-NT tox, HT1080 IDH1KD tx, uPA generation)
CCC(CO)Oc1cc(NC(=O)c2ccccc2Cl)c2ncn(C(C)C)c2c1 (configuration not stated)	none
CCC12CN3CC(C)(CN(C1)C3c1ccc(O)cc1O)C2=O (configuration not stated)	none (no result: IL1B secr inh, HT1080-NT tox, HT1080 IDH1KD tx, uPA generation)
Cc1ccc(/C(O)=C2\C(=O)C(=O)N(CC(C)O)C2c2ccccn2)cc1 (configuration not stated)	none
COc1ccc(C(CC(=O)Nc2ccc(F)cc2)c2ccccc2)cc1 (configuration not stated)	HT1080-NT tox inconclusive, HT1080 IDH1KD tx inconclusive, DT40 TDP1 no CPT inconclusive, TDP1 cell CPT inconclusive
Cc1ccc(NC(=O)C(Cc2ccccc2)n2cccc2)cc1C (configuration not stated)	DT40 TDP1 no CPT 16µM, TDP1 cell CPT 12µM (no result: IL1B secr inh, HT1080-NT tox, HT1080 IDH1KD tx, uPA generation)
CCN1CCN(C(c2ccccc2)c2nnnn2Cc2ccc(OC)cc2)CC1 (configuration not stated)	IL1B secr inh inconclusive
Cc1ccsc1CNCC(O)c1ccccc1 (configuration not stated)	HT1080 IDH1KD tx inconclusive
COc1ccccc1NC(=S)NCC1CCCO1 (configuration not stated)	none
COc1ccc2c(c1)c1ncn(CCN3CCCC3)c(=O)c1n2C	none (no result: uPA generation)
COc1cc(OC)cc(C(=O)N[C@H](C(=O)Nc2nc(-c3cc(OC)ccc3OC)cs2)C(C)C)c1	DT40 TDP1 no CPT inconclusive (no result: IL1B secr inh)
CC(C)c1cccc(-c2ccc3c(c2)S(=O)(=O)c2cccc(C(=O)NCc4ccco4)c2C3=O)c1	HT1080-NT tox inconclusive, HT1080 IDH1KD tx inconclusive, DT40 TDP1 no CPT inconclusive, TDP1 cell CPT inconclusive
CCOn1c(-n2nc(C)cc2C)nc2ccccc2c1=O	none
O=C(NCc1ccccc1F)C1CCCN1S(=O)(=O)c1ccc(F)cc1 (configuration not stated)	TDP1 cell CPT inconclusive
COc1ccc(-c2csc(NC(=O)CCN3C(=O)C4CC=CCC4C3=O)n2)cc1OC (configuration not stated)	DT40 TDP1 no CPT 18µM, TDP1 cell CPT 21µM
CCN(CC)C(=O)Cn1c(=O)nc(-c2ccccc2F)c2cc(Cl)ccc21	none (no result: IL1B secr inh, HT1080-NT tox, HT1080 IDH1KD tx, uPA generation)
